Results reported in the supplement of paper PMC7156485.
A number with no mark means an inactive call.

Test system: HCC1569
Experiment: H1.0 immunofluorescence intensity relative to DMSO (% of DMSO); higher = stronger H1.0 induction, active = 140 or more
Settings: concentration: 10 µM; 24 h
In short: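 Using 384-well plates with 800 cells per well in RPMI plus 10% FBS, HCC1569 and TDF cells were exposed to compounds at 10 µM, in triplicate, for 24 h at 37 °C. Imaging of six fields per well at ×10 followed H1.0 and DAPI staining. The reported quantity, H1.0 nuclear intensity or cell number, is a median of replicates given as percent of the plate control, and HCC1569 values were smoothed for positional effects.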
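Also: TDF is a line of transformed human dermal fibroblasts of mesenchymal origin.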

Row | SMILES | H1.0 immunofluorescence intensity
1 | CC(=O)CCCCn1c(=O)c2c(ncn2C)n(C)c1=O [Pentoxifylline] | 105
2 | C=CCn1c(=O)c2c(nc(-c3ccc(S(=O)(=O)O)cc3)n2C)n(C)c1=O [1-Allyl-3,7-dimethyl-8-p-sulfophenylxanthine] | 105
3 | CC1=C(CC(=O)O)c2cc(F)ccc2C1=Cc1ccc(S(C)=O)cc1 (stereo unspecified) [Sulindac] | 100
4 | CCc1cccc2c3c([nH]c12)C(CC)(CC(=O)O)OCC3 (stereo unspecified) [Etodolac] | 105
5 | NNCCc1ccccc1.O=S(=O)(O)O [Phenelzine sulfate] | 74.3
6 | C=CCc1ccc(O)c(-c2cc(CC=C)ccc2O)c1 [Magnolol] | 83
7 | CCCOC(=O)c1cc(O)c(O)c(O)c1 [N-Propyl gallate] | 107
8 | CCC(C)C(=O)OC1CC(C)C=C2C=CC(C)C(CCC3CC(O)CC(=O)O3)C21 (stereo unspecified) [Lovastatin] | 106
9 | Cc1ccc(S(=O)(=O)N2c3ccccc3Oc3ccccc32)cc1 [10-[(4-methylphenyl)sulfonyl]-10H-phenoxazine] | 154 (active)
10 | O=C(CCN1CCN(C(=O)OCc2cc(Cl)cc(Cl)c2)CC1)c1ccc2[nH]c(=O)oc2c1 | 168 (active)
11 | CCC(C)C(=O)OC1CC(O)C=C2C=CC(C)C(CCC3CC(O)CC(=O)O3)C21 (stereo unspecified) [Pravastatin Lactone] | 110
